For four molecules, outcome and AC50 results are on record in PubChem BioAssay (EPA / NIEHS).

Read-out in test [1]: TIMP metallopeptidase inhibitor 1 (TIMP1), TIMP1 (gene 7076)
The experiment in a line: BSK_hDFCGF_TIMP1: BioMAP Diversity Plus: hDFCGF Assay for TIMP metallopeptidase inhibitor 1 (TIMP1) Biomarker Activity (AID 2283062). To be noted: primary human foreskin fibroblasts; actives raise or lower the signal. An outline of the steps:
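Primary human foreskin fibroblasts in the hDFCGF system were dosed with compound for 24 h, then TIMP-1 was measured by ELISA. Activity was fitted bidirectionally relative to DMSO control; parallel SRB staining assessed cytotoxicity.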

Read-out in test [2]: Monokine induced gamma interferon (MIG), CXCL9 (gene 4283)
Put plainly: BSK_hDFCGF_MIG: BioMAP Diversity Plus: hDFCGF Assay for Monokine induced gamma interferon (MIG) Biomarker Activity (AID 2283063). As to conditions: primary human foreskin fibroblasts; actives raise or lower the signal. In a few lines: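 ELISA read-out of MIG from primary human dermal fibroblasts 24 h post-dosing. Gain or loss of signal fitted bidirectionally, DMSO as baseline.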

Read-out in test [3]: Vascular cell adhesion molecule 1 (VCAM1), VCAM1 (gene 7412)
The experiment in a line: BSK_hDFCGF_VCAM1: BioMAP Diversity Plus: hDFCGF Assay for Vascular cell adhesion molecule 1 (VCAM1) Biomarker Activity (AID 2283065).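 On AC50: VCAM-1 protein level quantified by ELISA after 24 h chemical exposure.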 As to conditions: primary human foreskin fibroblasts; actives raise or lower the signal. An outline of the steps: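 Primary human foreskin fibroblasts (hDFCGF system) were dosed with chemical and VCAM-1 was measured by ELISA 24 h later. Bidirectional curve fitting used DMSO as negative control and activity baseline.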

Read-out in test [4]: Plasminogen activator inhibitor-1 (PAI1), SERPINE1 (gene 5054)
The experiment in a line: BSK_hDFCGF_PAI1: BioMAP Diversity Plus: hDFCGF Assay for Plasminogen activator inhibitor-1 (PAI1) Biomarker Activity (AID 2283066). To be noted: primary human foreskin fibroblasts; actives raise or lower the signal. In a few lines:
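PAI-1 levels in human dermal foreskin fibroblasts were quantified by ELISA 24 h after dosing, with gain or loss analysed against DMSO. Overt cytotoxicity was checked by sulforhodamine B total-protein staining in parallel cultures.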

Read-out in test [5]: Intercellular Adhesion Molecule 1 (ICAM1), ICAM1 (gene 3383)
The experiment in a line: BSK_KF3CT_ICAM1: BioMAP Diversity Plus: KF3CT Assay for Intercellular Adhesion Molecule 1 (ICAM1) Biomarker Activity (AID 2283067). As to conditions: primary human keratinocytes with fibroblasts; actives raise or lower the signal. In a few lines:
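Human keratinocyte plus foreskin fibroblast primary co-culture was exposed to chemical for 24 h. ICAM-1 was then quantified by ELISA, and the data were fit bidirectionally against DMSO as the negative control and baseline.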

Read-out in test [6]: Interferon-gamma inducible Protein 10 (IP10), CXCL10 (gene 3627)
The experiment in a line: BSK_KF3CT_IP10: BioMAP Diversity Plus: KF3CT Assay for Interferon-gamma inducible Protein 10 (IP10) Biomarker Activity (AID 2283068). As to conditions: primary human keratinocytes with fibroblasts; actives raise or lower the signal. An outline of the steps:
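In a primary skin co-culture of keratinocytes and fibroblasts, IP-10 is quantified by ELISA at 24 h after dosing. SRB staining of parallel wells monitors overt toxicity. Curves are fitted both directions against DMSO.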

Read-out in test [7]: Interleukin-1 alpha (IL1a), IL1A (gene 3552)
Put plainly: BSK_KF3CT_IL1a: BioMAP Diversity Plus: KF3CT Assay for Interleukin-1 alpha (IL1a) Biomarker Activity (AID 2283070). As to conditions: primary human keratinocytes with fibroblasts; actives raise or lower the signal. In a few lines: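 Primary skin co-culture (keratinocytes, foreskin fibroblasts), 24 h exposure; ELISA for IL-1a; bidirectional curve fit vs DMSO.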

Read-out in test [8]: TIMP metallopeptidase inhibitor 2 (TIMP2), TIMP2 (gene 7077)
Put plainly: BSK_KF3CT_TIMP2: BioMAP Diversity Plus: KF3CT Assay for TIMP metallopeptidase inhibitor 2 (TIMP2) Biomarker Activity (AID 2283071). As to conditions: primary human keratinocytes with fibroblasts; actives raise or lower the signal. In a few lines: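 TIMP-2 measured by ELISA at 24 h in human keratinocyte/fibroblast primary co-cultures exposed to chemicals. Both increases and decreases were fitted against DMSO. Parallel cultures were stained with SRB for total protein as an overt-cytotoxicity check.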

Read-out in test [9]: Transforming growth factor beta 1 (TGFb1), TGFB1 (gene 7040)
The experiment in a line: BSK_KF3CT_TGFb1: BioMAP Diversity Plus: KF3CT Assay for Transforming growth factor beta 1 (TGFb1) Biomarker Activity (AID 2283072). As to conditions: primary human keratinocytes with fibroblasts; actives raise or lower the signal. In a few lines:
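ELISA quantifies TGF-b1 at 24 h post-dose in a primary human skin co-culture of keratinocytes and fibroblasts, with gain or loss judged against DMSO. Parallel SRB total-protein staining flags overt cytotoxicity.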

Read-out in test [10]: C-C motif chemokine 2 (Homo sapiens) (UniProt P13500)
Put plainly: BSK_KF3CT_MCP1: BioMAP Diversity Plus: KF3CT Assay for Monocyte Chemoattractant Protein 1 (MCP1/CCL2) Biomarker Activity (AID 2283073). To be noted: primary human keratinocytes with fibroblasts; actives raise or lower the signal. An outline of the steps: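 Human keratinocyte plus foreskin fibroblast primary co-culture exposed to chemical for 24 h. MCP-1 levels measured by ELISA. Bidirectional curve fitting relative to DMSO negative control as baseline.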

Read-out in test [11]: urokinase plasminogen activator (uPA), PLAU (gene 5328)
The experiment in a line: BSK_KF3CT_uPA: BioMAP Diversity Plus: KF3CT Assay for urokinase plasminogen activator (uPA) Biomarker Activity (AID 2283075). As to conditions: primary human keratinocytes with fibroblasts; actives raise or lower the signal. In a few lines:
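Skin co-culture (keratinocytes + foreskin fibroblasts), human primary; 24 h post-dose; uPA by ELISA; gain/loss fit vs DMSO baseline.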

Read-out in the next test: CD40, CD40 (gene 958)
The experiment in a line: BSK_LPS_CD40: BioMAP Diversity Plus: LPS Assay for CD40 Biomarker Activity (AID 2283076). To be noted: primary human HUVEC with PBMC; actives raise or lower the signal. In a few lines: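 Primary human umbilical vein endothelial cells co-cultured with peripheral blood mononuclear cells, LPS-stimulated, were dosed with chemical and read 24 h later. CD40 levels were measured by ELISA and fitted bidirectionally against DMSO as negative control and baseline.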

Read-out in test [12]: Interleukin-8 (IL8), CXCL8 (gene 3576)
Put plainly: BSK_LPS_IL8: BioMAP Diversity Plus: LPS Assay for Interleukin-8 (IL8) Biomarker Activity (AID 2283078). As to conditions: primary human HUVEC with PBMC; actives raise or lower the signal. An outline of the steps:
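Human umbilical vein endothelial cells co-cultured with PBMC were stimulated with LPS; IL-8 levels were measured by ELISA 24 h after chemical dosing. Activity was fitted bidirectionally against DMSO as negative control and baseline.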

The nature of test [13]: BSK_LPS_SRB: Viability Assessment in the BioMAP Diversity Plus: LPS Assay (AID 2283079).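 Further: total protein by sulforhodamine B absorbance as a cytotoxicity measure; measured one day after compound addition.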 To be noted: primary human HUVEC with PBMC. In a few lines: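 Human umbilical vein endothelial cells co-cultured with PBMC (LPS system) were dosed for 24 h. Total protein was stained with 0.1% sulforhodamine B after 10% TCA fixation, read at 560 nm, and fitted bidirectionally against DMSO baseline.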

Read-out in test [14]: Interleukin-1 alpha (IL1a), IL1A (gene 3552)
Put plainly: BSK_LPS_IL1a: BioMAP Diversity Plus: LPS Assay for Interleukin-1 alpha (IL1a) Biomarker Activity (AID 2283080). To be noted: primary human HUVEC with PBMC; actives raise or lower the signal. An outline of the steps: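 Human umbilical vein endothelial cells co-cultured with peripheral blood mononuclear cells were LPS-stimulated and exposed to test chemicals for 24 h. IL-1 alpha was quantified by ELISA, with bidirectional curve fitting against DMSO as the negative control and baseline.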

Read-out in test [15]: Monocyte Chemoattractant Protein-1 (MCP1), CCL2 (gene 6347)
The experiment in a line: BSK_LPS_MCP1: BioMAP Diversity Plus: LPS Assay for Monocyte Chemoattractant Protein-1 (MCP1) Biomarker Activity (AID 2283081).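 On AC50: co-culture stimulated with LPS; secreted MCP-1 protein quantified by ELISA in culture supernatant.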 To be noted: primary human HUVEC with PBMC; actives raise or lower the signal. In a few lines: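 HUVEC plus PBMC co-culture (human primary cells, LPS system) exposed to test chemical for 24 h; MCP-1 measured by ELISA. Bidirectional curve fitting against DMSO baseline; parallel SRB total-protein staining flags overt cytotoxicity.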

Read-out in test [16]: Matrix Metallopeptidase 1 (MMP1), MMP1 (gene 4312)
The experiment in a line: BSK_hDFCGF_MMP1: BioMAP Diversity Plus: hDFCGF Assay for Matrix Metallopeptidase 1 (MMP1) Biomarker Activity (AID 2283064). To be noted: primary human foreskin fibroblasts; actives raise or lower the signal. An outline of the steps: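 ELISA read-out of MMP1 from human foreskin fibroblasts (primary skin cells), 24 h post-dose. Gain or loss of signal was fitted bidirectionally versus DMSO negative control; cytotoxicity was checked by SRB in parallel cultures.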

Read-out in test [17]: Matrix Metallopeptidase 9 (MMP9), MMP9 (gene 4318)
The experiment in a line: BSK_KF3CT_MMP9: BioMAP Diversity Plus: KF3CT Assay for Matrix Metallopeptidase 9 (MMP9) Biomarker Activity (AID 2283074).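 Further: MMP9 protein level quantified by ELISA in the co-culture.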 To be noted: primary human keratinocytes with fibroblasts; actives raise or lower the signal. In a few lines:
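ELISA read-out of MMP-9 at 24 h post-dosing in a co-culture of human skin keratinocytes and foreskin fibroblasts. Gain or loss of signal was fitted in both directions against DMSO.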

Read-out in test [18]: E-selectin (Homo sapiens) (UniProt P16581)
Put plainly: BSK_LPS_Eselectin: BioMAP Diversity Plus: LPS Assay for Eselectin Biomarker Activity (AID 2283077). As to conditions: primary human HUVEC with PBMC; actives raise or lower the signal. An outline of the steps:
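Human umbilical vein endothelial cells co-cultured with peripheral blood mononuclear cells under LPS stimulation; E-selectin measured by ELISA 24 h after chemical dosing. Activity fitted bidirectionally against DMSO as negative control and baseline.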

The nature of test [19]: BSK_KF3CT_SRB: Viability Assessment in the BioMAP Diversity Plus: KF3CT Assay (AID 2283069).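 Further: read 24 h after compound addition.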 As to conditions: primary human keratinocytes with fibroblasts. An outline of the steps:
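SRB read-out at 560 nm (0.1% stain, TCA-fixed cells) gauges overt cytotoxicity in a human skin keratinocyte–fibroblast co-culture 24 h post-dosing. Signal change was fitted bidirectionally relative to DMSO control.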

Calls of active or inactive are those of the source. How the source made its calls: active means hit-call score of the fitted dose curve at least 0.9, where 1 is the maximum; inactive means score below 0.9.

Chain of E-selectin (Homo sapiens) (P16581 whole entry, looked up): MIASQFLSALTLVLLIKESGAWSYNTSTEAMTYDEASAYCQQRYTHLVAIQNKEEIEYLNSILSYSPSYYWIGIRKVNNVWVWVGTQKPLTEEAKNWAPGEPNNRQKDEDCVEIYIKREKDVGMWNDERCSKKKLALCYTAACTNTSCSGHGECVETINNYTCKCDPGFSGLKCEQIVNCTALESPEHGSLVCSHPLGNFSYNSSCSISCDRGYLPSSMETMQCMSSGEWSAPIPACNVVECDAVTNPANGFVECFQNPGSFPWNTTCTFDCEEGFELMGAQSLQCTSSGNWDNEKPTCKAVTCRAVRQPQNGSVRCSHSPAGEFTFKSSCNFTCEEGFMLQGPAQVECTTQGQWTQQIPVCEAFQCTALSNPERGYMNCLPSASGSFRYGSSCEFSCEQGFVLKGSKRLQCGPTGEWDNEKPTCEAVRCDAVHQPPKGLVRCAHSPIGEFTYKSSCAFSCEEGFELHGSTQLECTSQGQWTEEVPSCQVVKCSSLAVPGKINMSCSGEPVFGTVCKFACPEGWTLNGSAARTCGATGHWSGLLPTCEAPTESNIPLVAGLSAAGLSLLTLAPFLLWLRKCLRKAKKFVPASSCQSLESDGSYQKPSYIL

As to `CC(C)=CCCC(C)=CC=O`, the outcome in [1], in test [2], in test [3], in test [4], in test [5] and in test [6] was inactive. In addition, the outcome in test [7] was “inactive”; in test [8], “inactive”; in test [9], “inactive”; in [10], “inactive”; in test [11], “inactive”; with CD40, CD40 (gene 958), “inactive”. Besides, the result in [12], in [13], in [14] and in [15] was inactive.

On to `CCOCCOCCOCCO`, for which the result in [1], in [2], in test [16], in test [4], in [5] and in test [6] was inactive. Moreover, the outcome in test [7] is “inactive”; in test [9] it was “inactive”; in [10], “inactive”; in test [11], “inactive”; in the test with CD40, CD40 (gene 958), “inactive”; in [12] it was “inactive”. Besides, the result in test [13], in [14] and in [15] was inactive.

As a reminder, the AC50 is the concentration giving half of the maximal activity seen. `CC(C)c1cccc(C(C)C)c1N1C(=O)c2ccc(O)cc2C1=O`: the AC50 is 5.39 µM (active) in test [1]; 31.9 µM (active) in test [2]; 13.8 µM (active) in test [3]; 22 µM (active) in test [4]; 26 µM (active) in test [6]; 30.9 µM (active) in test [7]. Further, the AC50 in test [8] was 29.2 µM (active); in test [9] it was 29.4 µM (active); in [17] it was 23.2 µM (active); in test [11], 36.7 µM (active); with CD40, CD40 (gene 958) it was 8.13 µM (active); in [18] it was 18.9 µM (active). The AC50 in test [13] was 17.4 µM (active); in test [15], 34.8 µM (active). The result in test [5], in test [10], in test [12] and in test [14] was inactive.

Consider `CCC(C)(C)C(=O)O[C@H]1C[C@@H](C)C=C2C=C[C@H](C)[C@H](CC[C@@H]3C[C@@H](O)CC(=O)O3)[C@H]21`, for which the AC50 in test [1] was 34.2 µM (active); in [3], 33.9 µM (active); in test [4], 23.4 µM (active); in test [5], 31.2 µM (active); in [6] it was 34.3 µM (active); in test [19], 34.8 µM (active). In addition, the concentration at half-maximal activity (AC50) in [7] is 34.9 µM (active); in test [8] it was 30.8 µM (active); in test [9] it was 31.4 µM (active); in test [10], 36.9 µM (active); in [11], 31.2 µM (active); with CD40, CD40 (gene 958), 6.52 µM (active). The AC50 was 4.75 µM (active) in [13], 1.28 µM (active) in [14] and 30.5 µM (active) in test [15]. In addition, the outcome in test [2] and in [12] was inactive.
